# PMC11062922 (Nature Chemical Biology, 2023)
# Where two headings read alike, the source gives them in different places.
# Legend:
# FLT4 = conditions: read-out: apparent Kd, n = 1
# IRAK4 = conditions: read-out: apparent Kd, n = 1
# [1] = compound concentrations:100 nM and 1000 nM (sheet 'Lestaurtinib' of Supplementary Table 1),run:Lestaurtinib_02443_R3,Plate:MR009
# [2] = compound concentrations:100 nM and 1000 nM (sheet 'Lestaurtinib' of Supplementary Table 1),run:Lestaurtinib_02473_R1,Plate:MR010
# [3] = compound concentrations:100 nM and 1000 nM (sheet 'Lestaurtinib' of Supplementary Table 1),run:Lestaurtinib_02473_R2,Plate:MR010
# [4] = compound concentrations:100 nM and 1000 nM (sheet 'Lestaurtinib' of Supplementary Table 1),run:Lestaurtinib_02482_R3,Plate:MR011
# [5] = compound concentrations:100 nM and 1000 nM (sheet 'Lestaurtinib' of Supplementary Table 1),run:Lestaurtinib_02566_R1,Plate:MR014
# [6] = compound concentrations:100 nM and 1000 nM (sheet 'Lestaurtinib' of Supplementary Table 1),run:Lestaurtinib_02566_R3,Plate:MR014
substance,measurement,setting,value
Lestaurtinib,potency estimated from few doses,FLT4; [1],154 nM
same,potency estimated from few doses,FLT4; [2],310 nM
same,potency estimated from few doses,FLT4; [3],316 nM
same,potency estimated from few doses,FLT4; [4],229 nM
same,potency estimated from few doses,"FLT4; compound concentrations:100 nM and 1000 nM (sheet 'Lestaurtinib' of Supplementary Table 1),run:Lestaurtinib_02487_R2,Plate:MR012",131 nM
same,potency estimated from few doses,FLT4; [5],1590 nM
same,potency estimated from few doses,"FLT4; compound concentrations:100 nM and 1000 nM (sheet 'Lestaurtinib' of Supplementary Table 1),run:Lestaurtinib_02566_R2,Plate:MR014",90.7 nM
same,potency estimated from few doses,FLT4; [6],77.7 nM
same,potency estimated from few doses,"FLT4; compound concentrations:100 nM and 1000 nM (sheet 'Lestaurtinib' of Supplementary Table 1),run:Lestaurtinib_02577_R2,Plate:MR016",225 nM
same,potency estimated from few doses,"FLT4; compound concentrations:100 nM and 1000 nM (sheet 'Lestaurtinib' of Supplementary Table 1),run:Lestaurtinib_02577_R3,Plate:MR016",160 nM
same,potency estimated from few doses,"FLT4; compound concentrations:100 nM and 1000 nM (sheet 'Lestaurtinib' of Supplementary Table 1),run:Lestaurtinib_02584_R1,Plate:MR017",396 nM
same,potency estimated from few doses,"FLT4; compound concentrations:100 nM and 1000 nM (sheet 'Lestaurtinib' of Supplementary Table 1),run:Lestaurtinib_02584_R2,Plate:MR017",124 nM
same,potency estimated from few doses,"FLT4; compound concentrations:100 nM and 1000 nM (sheet 'Lestaurtinib' of Supplementary Table 1),run:Lestaurtinib_02584_R3,Plate:MR017",434 nM
same,potency estimated from few doses,"FLT4; compound concentrations:100 nM and 1000 nM (sheet 'Lestaurtinib' of Supplementary Table 1),run:Lestaurtinib_02601_R1,Plate:MR018",286 nM
same,potency estimated from few doses,"FLT4; compound concentrations:100 nM and 1000 nM (sheet 'Lestaurtinib' of Supplementary Table 1),run:Lestaurtinib_02601_R2,Plate:MR018",202 nM
same,potency estimated from few doses,"FLT4; compound concentrations:100 nM and 1000 nM (sheet 'Lestaurtinib' of Supplementary Table 1),run:Lestaurtinib_02601_R3,Plate:MR018",86 nM
same,potency estimated from few doses,"FLT4; compound concentrations:100 nM and 1000 nM (sheet 'Lestaurtinib' of Supplementary Table 1),run:Lestaurtinib_02606_R3,Plate:MR019",231 nM
same,potency estimated from few doses,"FLT4; compound concentrations:100 nM and 1000 nM (sheet 'Lestaurtinib' of Supplementary Table 1),run:Lestaurtinib_02624_R1,Plate:MR020",358 nM
same,potency estimated from few doses,"FLT4; compound concentrations:100 nM and 1000 nM (sheet 'Lestaurtinib' of Supplementary Table 1),run:Lestaurtinib_02624_R2,Plate:MR020",135 nM
same,potency estimated from few doses,"FLT4; compound concentrations:100 nM and 1000 nM (sheet 'Lestaurtinib' of Supplementary Table 1),run:Lestaurtinib_02624_R3,Plate:MR020",359 nM
same,potency estimated from few doses,"FLT4; compound concentrations:100 nM and 1000 nM (sheet 'Lestaurtinib' of Supplementary Table 1),run:Lestaurtinib_02724_R2,Plate:MR021",319 nM
same,potency estimated from few doses,"FLT4; compound concentrations:100 nM and 1000 nM (sheet 'Lestaurtinib' of Supplementary Table 1),run:Lestaurtinib_02741_R2,Plate:MR023",701 nM
same,potency estimated from few doses,"FLT4; compound concentrations:100 nM and 1000 nM (sheet 'Lestaurtinib' of Supplementary Table 1),run:Lestaurtinib_02748_R1,Plate:MR024",330 nM
same,potency estimated from few doses,"FLT4; compound concentrations:100 nM and 1000 nM (sheet 'Lestaurtinib' of Supplementary Table 1),run:Lestaurtinib_02748_R2,Plate:MR024",521 nM
same,potency estimated from few doses,"FLT4; compound concentrations:100 nM and 1000 nM (sheet 'Lestaurtinib' of Supplementary Table 1),run:Lestaurtinib_02748_R3,Plate:MR024",161 nM
same,potency estimated from few doses,"FLT4; compound concentrations:100 nM and 1000 nM (sheet 'Lestaurtinib' of Supplementary Table 1),run:Lestaurtinib_02752_R1,Plate:MR025",310 nM
same,potency estimated from few doses,"FLT4; compound concentrations:100 nM and 1000 nM (sheet 'Lestaurtinib' of Supplementary Table 1),run:Lestaurtinib_02752_R3,Plate:MR025",254 nM
same,potency estimated from few doses,"FLT4; compound concentrations:100 nM and 1000 nM (sheet 'Lestaurtinib' of Supplementary Table 1),run:Lestaurtinib_02765_R2,Plate:MR026",162 nM
same,potency estimated from few doses,"FLT4; compound concentrations:100 nM and 1000 nM (sheet 'Lestaurtinib' of Supplementary Table 1),run:Lestaurtinib_02765_R3,Plate:MR026",400 nM
same,potency estimated from few doses,"FLT4; compound concentrations:100 nM and 1000 nM (sheet 'Lestaurtinib' of Supplementary Table 1),run:Lestaurtinib_02766_R1,Plate:MR027",350 nM
same,potency estimated from few doses,"FLT4; compound concentrations:100 nM and 1000 nM (sheet 'Lestaurtinib' of Supplementary Table 1),run:Lestaurtinib_02766_R3,Plate:MR027",237 nM
same,potency estimated from few doses,"FLT4; compound concentrations:100 nM and 1000 nM (sheet 'Lestaurtinib' of Supplementary Table 1),run:Lestaurtinib_02768_R1,Plate:MR028",180 nM
same,potency estimated from few doses,"FLT4; compound concentrations:100 nM and 1000 nM (sheet 'Lestaurtinib' of Supplementary Table 1),run:Lestaurtinib_02768_R2,Plate:MR028",389 nM
same,potency estimated from few doses,"FLT4; compound concentrations:100 nM and 1000 nM (sheet 'Lestaurtinib' of Supplementary Table 1),run:Lestaurtinib_02768_R3,Plate:MR028",493 nM
same,potency estimated from few doses,"FLT4; compound concentrations:100 nM and 1000 nM (sheet 'Lestaurtinib' of Supplementary Table 1),run:Lestaurtinib_02795_R1,Plate:MR022",391 nM
same,potency estimated from few doses,"FLT4; compound concentrations:100 nM and 1000 nM (sheet 'Lestaurtinib' of Supplementary Table 1),run:Lestaurtinib_02795_R2,Plate:MR022",229 nM
same,potency estimated from few doses,"FLT4; compound concentrations:100 nM and 1000 nM (sheet 'Lestaurtinib' of Supplementary Table 1),run:Lestaurtinib_02795_R3,Plate:MR022",297 nM
same,potency estimated from few doses,"FLT4; compound concentrations:100 nM and 1000 nM (sheet 'Lestaurtinib' of Supplementary Table 1),run:Lestaurtinib_02802_R1,Plate:MR029",183 nM
same,potency estimated from few doses,"FLT4; compound concentrations:100 nM and 1000 nM (sheet 'Lestaurtinib' of Supplementary Table 1),run:Lestaurtinib_02896_R1,Plate:MR030",159 nM
same,potency estimated from few doses,"FLT4; compound concentrations:100 nM and 1000 nM (sheet 'Lestaurtinib' of Supplementary Table 1),run:Lestaurtinib_02896_R2,Plate:MR030",151 nM
same,potency estimated from few doses,"FLT4; compound concentrations:100 nM and 1000 nM (sheet 'Lestaurtinib' of Supplementary Table 1),run:Lestaurtinib_02896_R3,Plate:MR030",372 nM
same,potency estimated from few doses,"FLT4; compound concentrations:100 nM and 1000 nM (sheet 'Lestaurtinib' of Supplementary Table 1),run:Lestaurtinib_03172_R3,Plate:MR031",131 nM
same,potency estimated from few doses,"FLT4; compound concentrations:100 nM and 1000 nM (sheet 'Lestaurtinib' of Supplementary Table 1),run:Lestaurtinib_03252_R1,Plate:MR032",229 nM
same,potency estimated from few doses,"FLT4; compound concentrations:100 nM and 1000 nM (sheet 'Lestaurtinib' of Supplementary Table 1),run:Lestaurtinib_03252_R2,Plate:MR032",76.2 nM
same,potency estimated from few doses,"FLT4; compound concentrations:100 nM and 1000 nM (sheet 'Lestaurtinib' of Supplementary Table 1),run:Lestaurtinib_03260_R1,Plate:MR033",162 nM
same,potency estimated from few doses,"FLT4; compound concentrations:100 nM and 1000 nM (sheet 'Lestaurtinib' of Supplementary Table 1),run:Lestaurtinib_03260_R3,Plate:MR033",388 nM
same,potency estimated from few doses,"IRAK4; compound concentrations:100 nM and 1000 nM (sheet 'Lestaurtinib' of Supplementary Table 1),run:Lestaurtinib_02339_R2,Plate:MR001",146 nM
same,potency estimated from few doses,"IRAK4; compound concentrations:100 nM and 1000 nM (sheet 'Lestaurtinib' of Supplementary Table 1),run:Lestaurtinib_02339_R3,Plate:MR001",62 nM
same,potency estimated from few doses,"IRAK4; compound concentrations:100 nM and 1000 nM (sheet 'Lestaurtinib' of Supplementary Table 1),run:Lestaurtinib_02364_R1,Plate:MR002",77.8 nM
same,potency estimated from few doses,"IRAK4; compound concentrations:100 nM and 1000 nM (sheet 'Lestaurtinib' of Supplementary Table 1),run:Lestaurtinib_02364_R3,Plate:MR002",95 nM
same,potency estimated from few doses,"IRAK4; compound concentrations:100 nM and 1000 nM (sheet 'Lestaurtinib' of Supplementary Table 1),run:Lestaurtinib_02381_R1,Plate:MR004",93.9 nM
same,potency estimated from few doses,"IRAK4; compound concentrations:100 nM and 1000 nM (sheet 'Lestaurtinib' of Supplementary Table 1),run:Lestaurtinib_02381_R2,Plate:MR004",76.7 nM
same,potency estimated from few doses,"IRAK4; compound concentrations:100 nM and 1000 nM (sheet 'Lestaurtinib' of Supplementary Table 1),run:Lestaurtinib_02381_R3,Plate:MR004",65.8 nM
same,potency estimated from few doses,"IRAK4; compound concentrations:100 nM and 1000 nM (sheet 'Lestaurtinib' of Supplementary Table 1),run:Lestaurtinib_02407_R1,Plate:MR005",69.8 nM
same,potency estimated from few doses,"IRAK4; compound concentrations:100 nM and 1000 nM (sheet 'Lestaurtinib' of Supplementary Table 1),run:Lestaurtinib_02407_R2,Plate:MR005",55.3 nM
same,potency estimated from few doses,"IRAK4; compound concentrations:100 nM and 1000 nM (sheet 'Lestaurtinib' of Supplementary Table 1),run:Lestaurtinib_02407_R3,Plate:MR005",85.3 nM
same,potency estimated from few doses,"IRAK4; compound concentrations:100 nM and 1000 nM (sheet 'Lestaurtinib' of Supplementary Table 1),run:Lestaurtinib_02422_R1,Plate:MR006",136 nM
same,potency estimated from few doses,"IRAK4; compound concentrations:100 nM and 1000 nM (sheet 'Lestaurtinib' of Supplementary Table 1),run:Lestaurtinib_02422_R3,Plate:MR006",131 nM
same,potency estimated from few doses,"IRAK4; compound concentrations:100 nM and 1000 nM (sheet 'Lestaurtinib' of Supplementary Table 1),run:Lestaurtinib_02437_R2,Plate:MR007",140 nM
same,potency estimated from few doses,"IRAK4; compound concentrations:100 nM and 1000 nM (sheet 'Lestaurtinib' of Supplementary Table 1),run:Lestaurtinib_02438_R1,Plate:MR008",79.9 nM
same,potency estimated from few doses,"IRAK4; compound concentrations:100 nM and 1000 nM (sheet 'Lestaurtinib' of Supplementary Table 1),run:Lestaurtinib_02443_R1,Plate:MR009",113 nM
same,potency estimated from few doses,"IRAK4; compound concentrations:100 nM and 1000 nM (sheet 'Lestaurtinib' of Supplementary Table 1),run:Lestaurtinib_02443_R2,Plate:MR009",92.2 nM
same,potency estimated from few doses,IRAK4; [1],98.9 nM
same,potency estimated from few doses,IRAK4; [2],79.8 nM
same,potency estimated from few doses,IRAK4; [3],132 nM
same,potency estimated from few doses,"IRAK4; compound concentrations:100 nM and 1000 nM (sheet 'Lestaurtinib' of Supplementary Table 1),run:Lestaurtinib_02473_R3,Plate:MR010",96.5 nM
same,potency estimated from few doses,"IRAK4; compound concentrations:100 nM and 1000 nM (sheet 'Lestaurtinib' of Supplementary Table 1),run:Lestaurtinib_02482_R1,Plate:MR011",78.2 nM
same,potency estimated from few doses,"IRAK4; compound concentrations:100 nM and 1000 nM (sheet 'Lestaurtinib' of Supplementary Table 1),run:Lestaurtinib_02482_R2,Plate:MR011",180 nM
same,potency estimated from few doses,IRAK4; [4],99.7 nM
same,potency estimated from few doses,"IRAK4; compound concentrations:100 nM and 1000 nM (sheet 'Lestaurtinib' of Supplementary Table 1),run:Lestaurtinib_02496_R1,Plate:MR013",124 nM
same,potency estimated from few doses,"IRAK4; compound concentrations:100 nM and 1000 nM (sheet 'Lestaurtinib' of Supplementary Table 1),run:Lestaurtinib_02496_R2,Plate:MR013",146 nM
same,potency estimated from few doses,"IRAK4; compound concentrations:100 nM and 1000 nM (sheet 'Lestaurtinib' of Supplementary Table 1),run:Lestaurtinib_02496_R3,Plate:MR013",193 nM
same,potency estimated from few doses,IRAK4; [5],142 nM
same,potency estimated from few doses,IRAK4; [6],80.8 nM
same,potency estimated from few doses,"IRAK4; compound concentrations:100 nM and 1000 nM (sheet 'Lestaurtinib' of Supplementary Table 1),run:Lestaurtinib_02577_R1,Plate:MR016",88.6 nM
